The source of these data is PubChem BioAssay (Tox21).

SMILES strings stand for the structures. Records with an inconclusive call do not appear. Where a call stands in place of a potency, no number is given. More than one record can exist for a structure, and the calls need not agree. The source made the active and inactive calls. The call rests on the fitted dose curve; in most records, active means well fitted cell-killing curve with a large enough effect in the repeat runs (not every such curve was filed as active); inconclusive means weak or mixed curves, or effect the other way; inactive means no such curve, though single readings can be large or run the other way.
Potency means the concentration at half of the fitted maximal effect.

This test can be described thus: qHTS assay to identify small molecule antagonists of the estrogen related receptor signaling pathway with the pleiotropic PPARgamma coactivator (PGC) from Tox21 10K library - cell viability counter screen (AID 1224840). Further: nearly all actives have a fitted effect of over 40% in size. The settings on record: PGC/ERR reporter cells viability, CellTiter-Fluor, 17.5 h; series mostly up to 92.4 µM. The method, boiled down: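 Readout: fluorescence intensity from CellTiter-Fluor after 30 min at 37 C/5% CO2. Preceded by 17.5 h treatment of PGC/ERR cells with DMSO-dissolved compounds, added 6 h post-seeding.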
(In general: In qHTS, concentration-response curves come from the screen itself.)
In the case of `CCOCCOCCO`, the Potency entry is “inactive”.
`C/C=C/C(=O)O`: the Potency entry is “inactive”.
Consider `O=C(Nc1ccc([N+](=O)[O-])cc1Cl)c1cc(Cl)ccc1O`, for which the Potency was 2.73 µM (active).
Consider `COC(=O)CCC(=O)OC`, for which the Potency result is “inactive”.
For `O=CCc1ccccc1`, the Potency entry is “inactive”.
Take `COC(=O)c1ccccc1`: the Potency result was “inactive”.
Consider `CC(C)OC=O`, for which the Potency entry is “inactive”.
For the compound `Nc1ccc(S(=O)(=O)Nc2cnc3ccccc3n2)cc1`, the Potency result was “inactive”.
As to `O=C(O)c1ccccc1Nc1cccc(C(F)(F)F)c1`, the Potency entry is “inactive”.
`CN(C)CCN(Cc1cccs1)c1ccccn1`: the Potency result was “inactive”.
On to `CCC(C)(O)CCCC(C)C` (stereo not drawn), for which the Potency result was “inactive”.
Take `Cc1c(C(N)=O)cc([N+](=O)[O-])cc1[N+](=O)[O-]`: the Potency entry was “inactive”.
Regarding `O=C(COc1ccc(Cl)cc1)N1CCN(Cc2ccc3c(c2)OCO3)CC1`, the Potency result was “inactive”.
Regarding `CN(C)c1nc(N(C)C)nc(N(C)C)n1`, the Potency result was “inactive”.
Consider `Cc1cccc([N+](=O)[O-])c1C`, for which the Potency entry was “inactive”.
Under `CC(C)=CCC/C(C)=C\CO` stands “inactive”.
`Cc1ncc[nH]1`: the Potency entry is “inactive”.
For `O=CCCCC=O`, the Potency result is “inactive”.
For `CCCCCCCCCC(=O)OC`, the Potency result was “inactive”.
`CCCc1c(OCCCCc2nn[nH]n2)ccc(C(C)=O)c1O`: the Potency result was “inactive”.
The entry for `C[Si](C)(C)O[Si](C)(C)C` is “inactive”.
With `C=C(C)C1CC=C(C)CC1` (stereo not drawn), the Potency result was “inactive”.
With `C#C[C@]1(O)CC[C@H]2[C@@H]3CCC4=Cc5oncc5C[C@]4(C)[C@H]3CC[C@@]21C`, the Potency was 48.6 µM (active) and inactive.
Take `Oc1ccc(O)cc1`: the Potency entry is “inactive”.
Consider `COc1ccc(C(=O)CC(=O)c2ccc(C(C)(C)C)cc2)cc1`, for which the Potency entry was “inactive”.
Take `CC(C)=CCCC(C)CCO` (stereo not drawn): the Potency entry was “inactive”.
Under `c1ccc2c(c1)c1cccc3ccc4cccc2c4c31` stands “inactive”.
The entry for `C[C@]12CCC(=O)C=C1CC[C@@H]1[C@@H]2C(=O)C[C@@]2(C)[C@H]1CC[C@]2(O)C(=O)CO` is “inactive”; for `OC1CCCCCCCCCCC1` it is “inactive”; for `CC(=O)C1(C)CC2=C(CCCC2(C)C)CC1C` (stereo not drawn) it is “inactive”.
For the compound `C=CC(C)(CCC=C(C)C)OC(C)=O` (stereo not drawn), the Potency entry is “inactive”.
Under `NNc1ccc(C(=O)O)cc1` stands “inactive”.
For `CC(=O)c1ccccn1`, the Potency result was “inactive”.
For `COC(C)COC(C)COC(C)CO` (stereo not drawn), the Potency result is “inactive”.
For `O=C=Nc1ccc(Cc2ccc(N=C=O)cc2)cc1`, the Potency result is “inactive”.
The entry for `COc1ccc(OC)c(C(O)CNC(=O)CN)c1` (stereo not drawn) is “inactive”; for `O=S(=O)(O)c1ccc(O)cc1` it is “inactive”; for `CC(=O)CC/C=C(\C)CCC=C(C)C` it is “inactive”.
